The values below come from PMC5540273 (PLoS ONE, 2017).

Molecules are shown by their SMILES.
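Note: KINOMEscan kinase panel screen.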

For one experiment, the system named is T1, DMPK2.
T1 construct: gene CDC42BPG
The following applies: concentration: 1 μM, replicates: in singlicate; n = 1.
For `c1ccc(-c2ccc3c(-c4ccnc(Nc5ccc6c(c5)OCCO6)n4)cnn3n2)cc1` [GW818941], the “%Inh” value was 0%.
Consider `CCCc1ccc(S(=O)(=O)NC2CCN(c3ccnc(Nc4ccc(OC)cc4)n3)C2)cc1` (centres unmarked) [GSK1379737], for which the “%Inh” value worked out at 94.7%.
On to `Clc1cccc(-c2nc(Nc3ccncc3)c3ccccc3n2)c1` [GW873004], for which the “%Inh” value turned out to be 84%.
In the case of `Cc1ccc(O)cc1Nc1cc(C(F)(F)F)nc2ccc(-c3ccncc3)cc12` [GW630823], the “%Inh” value is 4%.
As for `COc1cc2ncnc(Nc3ccc(OCc4ccccc4Br)c(Cl)c3)c2cc1OC.Cl` [GI261590], the “%Inh” value is listed as 7%.
For the compound `Clc1ccc(-c2cc(-c3c[nH]nc3-c3ccccn3)ccn2)cc1` [GW681251], the “%Inh” value is 0%.
Still for that read-out and setting: in the case of `CC(C)(C)OC(=O)NC1CCCN(c2cc(-c3ccc4c(N)n[nH]c4c3)nc(N)n2)C1` (centres unmarked) [GSK2286096] it was 0%; in that of `Cc1cccc(-c2nc(Nc3ccc4[nH]nnc4c3)c3ccccc3n2)n1` [GW867587], 0%.
With `O=C(Nc1ccccc1)Nc1ccc(Oc2ccc3nccn3n2)cc1`, the “%Inh” value was found to be 0%.
On the same count and under the same terms, in the case of `CNc1nccc(-c2c(-c3ccc(F)cc3)ncn2CCCN2CCOCC2)n1` [SB-222516] it was 93%.
Turning to `Fc1cccc(COc2ccc(Nc3ncnc4sc(-c5ccc[nH]5)cc34)cc2Cl)c1` [GW707818], the “%Inh” value is 0%.
As for `O=C(Nc1ccccc1F)NC1CCN(c2ccnc(Nc3ccc(F)cc3)n2)C1` (centres unmarked) [GSK1379722], the “%Inh” value turned out to be 1%.
With `Cl.Cl.c1ccc(-c2cc3ccncc3cc2OC2CCNCC2)cc1` [GSK1122999], the “%Inh” value is 18%.
On the same count and under the same terms, in the case of `Fc1cccc(COc2ccc(Nc3ncnc4cc[nH]c34)cc2Cl)c1` it was 16%.
Same read-out and setting: as for `COC(=O)c1cccc(NC(=O)NCCNc2ccnc(Nc3ccc(F)cc3)n2)c1` [GSK1379883], the figure is 8%.
Same read-out and setting: in the case of `CN1c2ccc(-c3ccc(C(=O)NCCO)cc3)cc2-c2[nH]ncc2S1(=O)=O` it was 7%; in that of `CC(C)(C)c1ccc(-n2cnc3c(N)ncnc32)cc1` [SKF-97263], 0%.
Turning to `Nc1nc(-c2cccnc2)c(-c2ccnc3ccccc23)s1` [GW684083], the “%Inh” value was 0%.
For the compound `CSc1ccc(NC2=C(c3ccccc3Cl)C(=O)NC2=O)cc1` [SB-342411], the “%Inh” value was determined as 0%.
Same read-out and setting: as for `Cc1ccc(C)c(NC(=O)NCCNc2ccnc(Nc3ccc(F)cc3)n2)c1` [GSK1379878], the figure is 0%; as for `COc1ccc(-c2oc3ncnc(N)c3c2-c2ccc(OC)cc2)cc1` [SB-589132], 2%; as for `Cl.Cn1ccc(-c2cccc(Nc3ccnc4cc(-c5nccs5)ccc34)c2)n1` [GW525701], 0%.
Consider `Cn1cc(-c2ccc3c(c2)CCN3C(=O)Cc2cccc(C(F)(F)F)c2)c2c(N)ncnc21` [GSK2606414], for which the “%Inh” value is on record as 0%.
On the same count and under the same terms, in the case of `FC(F)(F)c1cc(Nc2nccc(-c3c(-c4ccc(Cl)cc4)nn4ncccc34)n2)ccc1Cl` [GW829351] it was 19%; in that of `O=C(CCO)NCCn1ccc2ncnc(Nc3ccc(Oc4cccc(C(F)(F)F)c4)c(Cl)c3)c21`, 0%; in that of `COc1ccc(NC(=O)Nc2ccc(C)c(-c3ccc(C(=O)Nc4ccncc4)cc3)c2)cc1` [GSK1398475], 6%.
Same read-out and setting: in the case of `CSc1nn2c(=O)cc(N3CCOCC3)nc2n1Cc1cccc(Cl)c1Cl` [GSK2347225] it was 16%; in that of `CS(=O)(=O)CCNCc1nc(-c2ccc3ncnc(Nc4ccc(OCc5cccc(F)c5)c(Cl)c4)c3c2)cs1.Cl` [GW583340], 0%.
Take `Nc1nc(-c2ccc3c(N)n[nH]c3c2)cc(N2CCC[C@@H](C(=O)Nc3ccccc3)C2)n1.O=C(O)C(F)(F)F.O=C(O)C(F)(F)F` [GSK2288359]: the “%Inh” value came to 15%.
Same read-out and setting: in the case of `C[C@H]1CC[C@@H](C(=O)Nc2ccccc2)CN1c1cc(-c2ccc3c(N)n[nH]c3c2)nc(N)n1` [GSK2283293] it was 11%.
Turning to `CN1CCC(n2cnc(-c3ccc(F)cc3)c2-c2ccnc(NC3CCNCC3)n2)CC1` [SB-229482], the “%Inh” value is reported as 18%.
On the same count and under the same terms, as for `Cc1cc(N2CCC(NS(=O)(=O)c3ccc(F)cc3)CC2)nc(Nc2cccc(C#N)c2)n1.O=C(O)C(F)(F)F` [GSK1653537], the figure is 0%.
The same measure, in the same setting: as for `CCc1nc(-c2cccc(N(C)S(=O)(=O)c3ccccc3)c2)c(-c2ccnc(Nc3ccc(N4CCN(C(C)=O)CC4)nc3)n2)s1` [GSK1645895], the figure is 22%; as for `Nc1n[nH]c2nnc(-c3ccccc3)cc12` [SB-517389], 0%.
Take `CCC(CC)(CC)n1cnc2c(N)ncnc21` [SKF-97620]: the “%Inh” value came out at 0%.

The next experiment concerns DMPK. The following applies: concentration: 1 μM, replicates: in singlicate; n = 1.
Consider `c1ccc(-c2ccc3c(-c4ccnc(Nc5ccc6c(c5)OCCO6)n4)cnn3n2)cc1` [GW818941], for which the “%Inh” value is 20%.
For the compound `CCCc1ccc(S(=O)(=O)NC2CCN(c3ccnc(Nc4ccc(OC)cc4)n3)C2)cc1` (centres unmarked) [GSK1379737], the “%Inh” value came to 0%.
Regarding `Clc1cccc(-c2nc(Nc3ccncc3)c3ccccc3n2)c1` [GW873004], the “%Inh” value is reported as 4%.
Same read-out and setting: in the case of `Cc1ccc(O)cc1Nc1cc(C(F)(F)F)nc2ccc(-c3ccncc3)cc12` [GW630823] it was 0%; in that of `COc1cc2ncnc(Nc3ccc(OCc4ccccc4Br)c(Cl)c3)c2cc1OC.Cl` [GI261590], 0%.
Still for that read-out and setting: as for `Clc1ccc(-c2cc(-c3c[nH]nc3-c3ccccn3)ccn2)cc1` [GW681251], the figure is 0%; as for `CC(C)(C)OC(=O)NC1CCCN(c2cc(-c3ccc4c(N)n[nH]c4c3)nc(N)n2)C1` (centres unmarked) [GSK2286096], 0%.
Same read-out and setting: in the case of `Cc1cccc(-c2nc(Nc3ccc4[nH]nnc4c3)c3ccccc3n2)n1` [GW867587] it was 0%; in that of `O=C(Nc1ccccc1)Nc1ccc(Oc2ccc3nccn3n2)cc1`, 6%.
Turning to `CNc1nccc(-c2c(-c3ccc(F)cc3)ncn2CCCN2CCOCC2)n1` [SB-222516], the “%Inh” value was determined as 7%.
The same measure, in the same setting: in the case of `Fc1cccc(COc2ccc(Nc3ncnc4sc(-c5ccc[nH]5)cc34)cc2Cl)c1` [GW707818] it was 0%; in that of `O=C(Nc1ccccc1F)NC1CCN(c2ccnc(Nc3ccc(F)cc3)n2)C1` (centres unmarked) [GSK1379722], 0%.
Take `Cl.Cl.c1ccc(-c2cc3ccncc3cc2OC2CCNCC2)cc1` [GSK1122999]: the “%Inh” value was found to be 0%.
On the same count and under the same terms, as for `Fc1cccc(COc2ccc(Nc3ncnc4cc[nH]c34)cc2Cl)c1`, the figure is 1%; as for `COC(=O)c1cccc(NC(=O)NCCNc2ccnc(Nc3ccc(F)cc3)n2)c1` [GSK1379883], 0%.
In the case of `CN1c2ccc(-c3ccc(C(=O)NCCO)cc3)cc2-c2[nH]ncc2S1(=O)=O`, the “%Inh” value turned out to be 0%.
Take `CC(C)(C)c1ccc(-n2cnc3c(N)ncnc32)cc1` [SKF-97263]: the “%Inh” value was found to be 0%.
The same measure, in the same setting: as for `Nc1nc(-c2cccnc2)c(-c2ccnc3ccccc23)s1` [GW684083], the figure is 0%; as for `CSc1ccc(NC2=C(c3ccccc3Cl)C(=O)NC2=O)cc1` [SB-342411], 0%; as for `Cc1ccc(C)c(NC(=O)NCCNc2ccnc(Nc3ccc(F)cc3)n2)c1` [GSK1379878], 0%.
Still for that read-out and setting: as for `COc1ccc(-c2oc3ncnc(N)c3c2-c2ccc(OC)cc2)cc1` [SB-589132], the figure is 0%; as for `Cl.Cn1ccc(-c2cccc(Nc3ccnc4cc(-c5nccs5)ccc34)c2)n1` [GW525701], 0%.
With `Cn1cc(-c2ccc3c(c2)CCN3C(=O)Cc2cccc(C(F)(F)F)c2)c2c(N)ncnc21` [GSK2606414], the “%Inh” value came to 30%.
Same read-out and setting: in the case of `FC(F)(F)c1cc(Nc2nccc(-c3c(-c4ccc(Cl)cc4)nn4ncccc34)n2)ccc1Cl` [GW829351] it was 0%; in that of `O=C(CCO)NCCn1ccc2ncnc(Nc3ccc(Oc4cccc(C(F)(F)F)c4)c(Cl)c3)c21`, 0%; in that of `COc1ccc(NC(=O)Nc2ccc(C)c(-c3ccc(C(=O)Nc4ccncc4)cc3)c2)cc1` [GSK1398475], 0%.
Still for that read-out and setting: in the case of `CSc1nn2c(=O)cc(N3CCOCC3)nc2n1Cc1cccc(Cl)c1Cl` [GSK2347225] it was 12%.
On to `CS(=O)(=O)CCNCc1nc(-c2ccc3ncnc(Nc4ccc(OCc5cccc(F)c5)c(Cl)c4)c3c2)cs1.Cl` [GW583340], for which the “%Inh” value is on record as 0%.
Regarding `Nc1nc(-c2ccc3c(N)n[nH]c3c2)cc(N2CCC[C@@H](C(=O)Nc3ccccc3)C2)n1.O=C(O)C(F)(F)F.O=C(O)C(F)(F)F` [GSK2288359], the “%Inh” value came out at 0%.
On the same count and under the same terms, in the case of `C[C@H]1CC[C@@H](C(=O)Nc2ccccc2)CN1c1cc(-c2ccc3c(N)n[nH]c3c2)nc(N)n1` [GSK2283293] it was 0%; in that of `CN1CCC(n2cnc(-c3ccc(F)cc3)c2-c2ccnc(NC3CCNCC3)n2)CC1` [SB-229482], 22%.
Consider `COc1ccc(-c2nc3n(c2-c2ccncc2)CCC3)cc1` [SKF-104493], for which the “%Inh” value was found to be 0%.
Same read-out and setting: as for `Cc1cc(N2CCC(NS(=O)(=O)c3ccc(F)cc3)CC2)nc(Nc2cccc(C#N)c2)n1.O=C(O)C(F)(F)F` [GSK1653537], the figure is 0%; as for `CCc1nc(-c2cccc(N(C)S(=O)(=O)c3ccccc3)c2)c(-c2ccnc(Nc3ccc(N4CCN(C(C)=O)CC4)nc3)n2)s1` [GSK1645895], 0%; as for `Nc1n[nH]c2nnc(-c3ccccc3)cc12` [SB-517389], 0%.
On the same count and under the same terms, in the case of `CCC(CC)(CC)n1cnc2c(N)ncnc21` [SKF-97620] it was 7%.
